Screening data from PubChem.
CYP2C19 inhib – blockers of cytochrome P450 2C19 activity – biochemical, luminescence, ADME assay, primary screen. P33261. CYP2C19 Supersomes, luciferin-H EGE luminescence, 30 min. inhibition, % at 5 µM. actives 21% (n = 96,000);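 active means CYP2C19 inhibition above a set limit at 5 µM in the primary screen, cut at about 50% in these data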;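 further: plate controls were negative control wells for no effect and 2.5 mM tranylcypromine positive control for full effect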
CYP2C9 act – human CYP2C9 activators, primary screen, biochemical, luminescence; activation factor at 5 µM; actives 1.4% (n = 96,000); recombinant CYP2C9, luciferin-H conversion; stronger effect = higher value; factor 1 = untreated enzyme, 0 = blocked; Cytochrome P450 2C9 (Homo sapiens), P11712;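 active means activation factor of 2 or more for CYP2C9 at a 5 µM dose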;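 further: 0 = sulfaphenazole-blocked wells and 1 = vehicle-only wells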
Target sequence (P11712 whole entry, looked up): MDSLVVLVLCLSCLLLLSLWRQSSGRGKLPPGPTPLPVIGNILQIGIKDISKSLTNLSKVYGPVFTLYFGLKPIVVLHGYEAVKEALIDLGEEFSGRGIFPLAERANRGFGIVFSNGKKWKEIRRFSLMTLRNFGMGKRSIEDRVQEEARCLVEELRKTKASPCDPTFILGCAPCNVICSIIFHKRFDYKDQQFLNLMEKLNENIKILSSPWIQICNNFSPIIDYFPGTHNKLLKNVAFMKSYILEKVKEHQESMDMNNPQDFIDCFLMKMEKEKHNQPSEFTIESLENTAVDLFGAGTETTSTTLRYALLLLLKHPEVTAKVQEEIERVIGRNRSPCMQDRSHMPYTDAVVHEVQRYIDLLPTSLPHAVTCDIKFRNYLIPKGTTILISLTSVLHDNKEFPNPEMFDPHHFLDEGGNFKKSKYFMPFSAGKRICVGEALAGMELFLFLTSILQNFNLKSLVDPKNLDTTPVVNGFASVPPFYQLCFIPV
CYP2C9 inh – blockers of cytochrome P450 2C9 activity – biochemical, luminescence, ADME assay, primary screen; P11712; CYP2C9 Supersomes, luciferin-H conversion; inhibition, % at 5 µM; actives 20% (n = 96,000); AID 777, 2007;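 active means blocking of liver enzyme CYP2C9 beyond about 50% at 5 µM, limit read from the data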
PostGolgi ctrl – growth inhibition of yeast control strain, primary screen, counter-screen for post-Golgi transport modulator project | efflux-deficient yeast background strain, growth absorbance A615, 16 h | actives 5% (n = 98,000) | inhibition, % at 10 µM | AID 738, 2007
CYP2C19 act – human CYP2C19 activators, primary screen, biochemical, luminescence. AID 1025, 2008. activation factor at 5 µM. Cytochrome P450 2C19 (Homo sapiens), P33261. 96,000 tested, under 10 active. recombinant CYP2C19, luciferin-H EGE luminescence; stronger effect = higher value; 0 = fully inhibited enzyme, 1 = untreated enzyme;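 active means activation factor of at least 2 at 5 µM in the primary screen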;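 further: 0 = wells with 2.5 mM tranylcypromine and 1 = vehicle-only wells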
PostGolgi yeast – phenotypic screen on post-Golgi transport, primary screen | post-Golgi transport phenotypic cell assay | inhibition, % at 10 µM | actives 0.9% (n = 98,000) | AID 739, 2007;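 further: yeast cells grown in 1536-well plates; yeast grown about 18 h at 30C before absorbance read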
An asterisk follows results filed as active. Compounds with a hit are over-represented: about 32% of the library has one in this group of screens. Unless noted, no stated cut-off is given here; in the data, active means inhibition above about 30%; inactive means the rest.

CC(=O)NC(Cc1c[nH]c2ccccc12)C(=O)OCC(=O)Nc1ccc2c(c1)OCO2 (stereo not drawn) was read as CYP2C19 inhib 39.2, CYP2C9 act 0.3, CYP2C9 inh 73.9*, PostGolgi ctrl 5.9, CYP2C19 act 0.6 and PostGolgi yeast -8.2.
Screening Cc1nc2ccccc2c(=O)n1NC(=O)C1CCCCC1 returned CYP2C19 inhib 6.4, CYP2C9 act 0.9, CYP2C9 inh 11.8, PostGolgi ctrl -4.5, CYP2C19 act 0.9 and PostGolgi yeast -3.6.
Screening CCCCN1C2CCCC1CC(NC(=O)c1ccc(OC)c(OC)c1)C2 (stereo not drawn) returned CYP2C19 inhib 1.4, CYP2C9 act 0.9, CYP2C9 inh 8.6, PostGolgi ctrl -9.1, CYP2C19 act 1 and PostGolgi yeast 14.1.
CCC(C)[C@H](NC(=O)NCc1cccc(OC)c1)C(=O)OC (stereo partly drawn) was read as CYP2C19 inhib 35.8, CYP2C9 act 0.9, CYP2C9 inh 7.6, PostGolgi ctrl -1.8, CYP2C19 act 0.6 and PostGolgi yeast -2.6.
Cc1ccc(C2CC(c3ccccc3Cl)n3nc(N)nc3N2)cc1 (stereo not drawn) was read as CYP2C19 inhib 24.3, CYP2C9 act 0.9, CYP2C9 inh 5.7, PostGolgi ctrl 40.3*, CYP2C19 act 0.8 and PostGolgi yeast 1.5.
Screening O=C(Nc1ccccc1)c1cccnc1N1CCCC1 returned CYP2C19 inhib 3.6, CYP2C9 act 1.1, CYP2C9 inh -10.5, PostGolgi ctrl 6.7, CYP2C19 act 1 and PostGolgi yeast 4.4.
O=C(CSc1nn(-c2ccccc2)c(=S)s1)NC(=O)NCc1ccco1 was read as CYP2C19 inhib 35.0, CYP2C9 act 0.5, CYP2C9 inh 46.6, PostGolgi ctrl -0.9, CYP2C19 act 0.7 and PostGolgi yeast -1.5.
`CC(C)(C)C1CCC(OC(=O)c2ccncc2)CC1` (stereo not drawn) gave CYP2C19 inhib 98.8*, CYP2C9 act 0.1, CYP2C9 inh 94.2*, PostGolgi ctrl 2.9, CYP2C19 act 0 and PostGolgi yeast 10.9.
Screening N#CCSc1nc(-c2ccccc2)cs1 returned CYP2C19 inhib 56.3*, CYP2C9 act 1.5, CYP2C9 inh -50.6, PostGolgi ctrl 14.6, CYP2C19 act 0.4 and PostGolgi yeast 0.6.
COc1ccccc1NC(=O)COc1ccccc1 was read as CYP2C19 inhib 45.5, CYP2C9 act 1.6, CYP2C9 inh -58.9, PostGolgi ctrl 5.8, CYP2C19 act 0.5 and PostGolgi yeast -3.0.
`CCOC(=O)CSC1=C(C#N)C(c2ccc(OC)cc2)C2=C(CC(C)(C)CC2=O)N1` (stereo not drawn) gave CYP2C19 inhib 71.6*, CYP2C9 act 0.4, CYP2C9 inh 62.7*, PostGolgi ctrl 12.4, CYP2C19 act 0.3 and PostGolgi yeast -10.9.
Screening Cc1ccc(C(=O)COC(=O)C2C3C=CC(C3)C2C(=O)OCC(=O)c2ccc(C)c(C)c2)cc1C (stereo not drawn) returned CYP2C19 inhib 28.8, CYP2C9 act 0.5, CYP2C9 inh 50.9*, PostGolgi ctrl 4.0, CYP2C19 act 0.7 and PostGolgi yeast -1.9.
Screening CC1CCN(S(=O)(=O)c2ccc(NC(=O)c3cccs3)cc2)CC1 returned CYP2C19 inhib 84.5*, CYP2C9 act 0, CYP2C9 inh 96.3*, PostGolgi ctrl 25.5, CYP2C19 act 0.2 and PostGolgi yeast -4.6.
CN(Cc1ccccc1)C(=O)CSc1nc2ccccc2c(=O)n1Cc1ccco1 was read as CYP2C19 inhib 97.4*, CYP2C9 act 0, CYP2C9 inh 100.0*, PostGolgi ctrl 55.9*, CYP2C19 act 0 and PostGolgi yeast 7.2.
For Cc1cc(=O)oc2cc(OCCSCCN3CCOCC3)ccc12 the results were CYP2C19 inhib 1.8, CYP2C9 act 0.8, CYP2C9 inh 17.1, PostGolgi ctrl 31.9*, CYP2C19 act 1 and PostGolgi yeast 5.8.
Nc1ccc(OCc2ccccc2)cc1 was read as PostGolgi ctrl 7.4 and PostGolgi yeast -1.0.
For COc1ccc(CNc2nc3c(c(=O)n(Cc4ccc(F)cc4)c(=O)n3C)n2C)cc1 the results were CYP2C19 inhib 90.8*, CYP2C9 act 0.2, CYP2C9 inh 81.1*, PostGolgi ctrl 19.8, CYP2C19 act 0.1 and PostGolgi yeast -5.2.
`CC(C)c1ccc(NC(=O)C2CC(=O)N=C(N)S2)cc1` (stereo not drawn) gave CYP2C19 inhib 2.3, CYP2C9 act 1.1, CYP2C9 inh -11.1, PostGolgi ctrl -9.4, CYP2C19 act 1 and PostGolgi yeast 3.0.
Screening COCCOc1cc(-n2ccnc2SC)c(Cl)cc1Cl returned CYP2C19 inhib 67.6*, CYP2C9 act 0.9, CYP2C9 inh 13.7, PostGolgi ctrl 10.7, CYP2C19 act 0.3 and PostGolgi yeast 5.0.
CC(C(=O)NCc1ccccn1)N1C(=O)c2ccccc2C1=O (stereo not drawn) was read as CYP2C19 inhib 28.3, CYP2C9 act 0.9, CYP2C9 inh 8.2, PostGolgi ctrl -2.8, CYP2C19 act 0.7 and PostGolgi yeast -0.5.
Screening Cc1ccc(S(=O)(=O)NCCCNS(C)(=O)=O)cc1 returned CYP2C19 inhib 3.0, CYP2C9 act 1.3, CYP2C9 inh -30.6, PostGolgi ctrl -4.5, CYP2C19 act 1 and PostGolgi yeast 11.3.
O=C(CN1CCN(c2ccccc2F)CC1)Nc1ccccc1F was read as CYP2C19 inhib 88.2*, CYP2C9 act 0.2, CYP2C9 inh 80.5*, PostGolgi ctrl 20.4, CYP2C19 act 0.1 and PostGolgi yeast -3.4.
Screening Cc1ccc(CS(=O)(=O)CCC(=O)NCCCOC(C)C)cc1 returned CYP2C19 inhib -5.4, CYP2C9 act 0.9, CYP2C9 inh 10.4, PostGolgi ctrl 3.5, CYP2C19 act 1.1 and PostGolgi yeast 4.4.
For COc1cccc(C(=O)Nc2ccc(NC(=O)C(C)(C)C)cn2)c1 the results were CYP2C19 inhib -3.0, CYP2C9 act 1.1, CYP2C9 inh -12.8, PostGolgi ctrl -2.5, CYP2C19 act 1 and PostGolgi yeast -0.6.
For COc1cccc(OC)c1OCC(C)CNCC1CCCO1 (stereo not drawn) the results were CYP2C19 inhib 6.3, CYP2C9 act 0.9, CYP2C9 inh 6.1, PostGolgi ctrl 4.9, CYP2C19 act 0.9 and PostGolgi yeast -0.5.
`CC(=O)n1nc(-c2ccco2)nc1SCc1ccccc1` gave CYP2C19 inhib 66.2*, CYP2C9 act 0.7, CYP2C9 inh 30.9, PostGolgi ctrl 3.4, CYP2C19 act 0.3 and PostGolgi yeast -2.3.
O=c1c2ccccc2nc2c3ccccc3c3nncn3n12 was read as CYP2C19 inhib -5.6, CYP2C9 act 0.9, CYP2C9 inh 12.8, PostGolgi ctrl 20.0, CYP2C19 act 1.1 and PostGolgi yeast 11.4.
N#CCCn1cnc2c(=S)nc[nH]c21 was read as CYP2C19 inhib -5.0, CYP2C9 act 1.1, CYP2C9 inh -8.2, PostGolgi ctrl -0.5, CYP2C19 act 1.1 and PostGolgi yeast -5.6.
